# IL-1B inflam inh – qHTS for Inhibitors of Inflammasome Signaling: IL-1-beta AlphaLISA Primary Screen | THP-1 LPS/ATP IL-1B secretion, AlphaLISA, 16 h; stronger effect = lower value | activity change, % at 57.5 µM | actives 4.7% (n = 360,000); in the data active = activity change below about -50%; inconclusive = mostly about -30% to -49%
#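 THP-1 cells pretreated 1 hr with compounds (up to 57.5 uM final), then stimulated with LPS (250 ng/mL final) plus ATP (1.25 mM final); secreted IL-1B measured by AlphaLISA after 16 hr, decreased signal indicating inhibition.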
# Chronic BCR inh – qHTS Assay to Find Inhibitors of Chronic Active B-Cell Receptor Signaling | ABC-DLBCL IkBa-CBG/CBR reporter, luminescence ratio, 4 h | Potency, µM (titrated, usually from 46.1 µM), usual class: inhibitors | actives 0.05% (n = 340,000); active = well fitted inhibition curve with a large enough effect in the signal ratio, with a control signal flat, not every such curve was filed as active; inconclusive = small, poorly fitted or top-dose-only effect, or effect the other way, or a change in a side signal; the % refers to the signal ratio
#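 Cell line TMD8 (human ABC DLBCL), stably expressing tet-inducible CBG68-IkBa fusion and CBR; IMDM/0.5% FBS; cpd up to 46 uM; dox induction, 4 h, 37C/5% CO2; dual luminescence; green/red ratio; MG132 control.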
# TDP1 cell CPT – qHTS for Inhibitors of human tyrosyl-DNA phosphodiesterase 1 (TDP1): qHTS in cells in presence of CPT; chicken DT40 Tdp1-/-;hTDP1 cells + 20 nM CPT, ATP luminescence, 48 h; actives 12% (n = 420,000); Potency, µM (titrated, usually from 46.2 µM), actives largely listed as inhibitors; note: nearly all actives have a fitted effect of over 55% in size
#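 Chicken DT40 Tdp1-/- cells complemented with human TDP1, 400 cells/well, exposed to compounds plus 20 nM camptothecin for at least 48 h at 37 C; viability read as ATP content by CellTiter-Glo luminescence.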
# MCF10A rerep – A quantitative high throughput screen for small molecules that induce DNA re-replication in MCF 10a normal breast cells; MCF 10A DNA re-replication, Hoechst nuclear intensity, 48 h; Potency, µM (titrated, usually from 46.1 µM), actives largely listed as activators; actives 2.9% (n = 350,000); AID 624296, 2012; note: nearly all actives have a fitted effect of over 50% in size
# SW480 rerep – A quantitative high throughput screen for small molecules that induce DNA re-replication in SW480 colon adenocarcinoma cells | SW480 DNA re-replication, Hoechst DNA content imaging, 48 h | Potency, µM (doses to about 46.1 µM), usual class: activators | actives 1.8% (n = 340,000) | AID 624297, 2012; note: nearly all actives have a fitted effect of over 55% in size
#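 SW480 cells exposed to compounds for 48 hr at 37 C, 5% CO2, then Hoechst-stained 40 min. Nuclear DNA content imaged by fluorescence scanning (405 nm excitation, 500-530 nm emission); re-replication scored as increased high-intensity nuclei.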
# DT40 TDP1 no CPT – qHTS for Inhibitors of human tyrosyl-DNA phosphodiesterase 1 (TDP1): qHTS in cells in absence of CPT. DT40 Tdp1-/- hTDP1 cells, no CPT, ATP luminescence, 48 h. Potency, µM (titrated, usually from 46.2 µM), most hits filed as inhibitors. actives 15% (n = 420,000); note: nearly all actives have a fitted effect of over 55% in size
#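 Growth kinetics read by CellTiter-Glo luminescence after ≥48 hr at 37 °C. Cells: DT40 Tdp1-/- stably carrying human TDP1, 400 per well, compound exposure in the absence of CPT (DMSO vehicle).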
# Hits are given with their value; 0 = inactive; ? = inconclusive; - = no result shown; [ ] = remark or other dose. Sampled rows, rich in hits. Any-hit rate of the full collection: about 19%. Unless noted, calls come from the whole dose curve; as a rule, active = well fitted curve in the direction sought with a large enough effect; inconclusive = small, poorly fitted or top-dose-only effect, or another doubt; inactive = no such curve, though single readings can be large; an effect the other way counts as inactive or inconclusive.
SMILES,IL-1B inflam inh,Chronic BCR inh,TDP1 cell CPT,MCF10A rerep,SW480 rerep,DT40 TDP1 no CPT
CCc1cc(C(=O)N2CCOc3ccc(CN4CCN(Cc5ccccn5)CC4)cc3C2)no1,-,-,0[9.04 µM],-,-,0
CC(=O)Nc1cc(-c2cccc(C(=O)NCCN(C)C)c2)cn2c(-c3cccc(C(F)(F)F)c3)cnc12,0,-,?,-,-,?
CCN(C(=O)COC(=O)c1c(C)nn(-c2ccccc2)c1C)C1CCS(=O)(=O)C1 (centres undefined),0,?,0,0,0,0
CC12COC3(P(=O)(c4ccccc4)c4ccccc4)CC1CCC23CP(=O)(c1ccccc1)c1ccccc1 (centres undefined),-52.3,?,?,0,0,?
CC(=O)c1ccc(N2CCN(C(=O)c3cn(C)c(=O)c4c3c3ccccc3n4C)CC2)cc1,-,-,?,-,-,23µM
Cc1cccc(C=CC(=O)c2ccccc2)c1,0,-,?,?,?,23.1µM
O=C(c1ccc(CS(=O)c2ccccc2Cl)o1)N1CCN(c2cccc(C(F)(F)F)c2)CC1 (centres undefined),-,-,0.651µM,-,-,0.517µM
c1ccc(CCNc2ccc3ncc(-c4cccc5ccccc45)n3n2)nc1,0,-,?,-,-,?
COc1cccc(-c2cn3c(n2)sc2cc(C(=O)NCCc4ccc(OC)c(OC)c4)ccc23)c1,-,-,4.6µM,-,-,2.3µM
Brc1nnc2n1-c1ccccc1Sc1ccccc1-2,?,0,0,0,0[9.22 µM],0
COc1ccc(C(=O)NCc2ccc(-c3nc4ccccc4s3)cc2)cc1,0,?,0,0,0,0
COc1ccc(OC)c(CNC(=O)c2cc3ccc4cccnc4c3[nH]2)c1,-,-,?,-,-,26µM
Brc1cccc(C=Nc2cccc3ncccc23)c1,0,-,0,0,0,0
O=C1/C(=C/c2cccs2)N=C(c2cccs2)N1Nc1ccccc1,-70,?,0,0,0[9.22 µM],0
Oc1c(N=Nc2nn[nH]n2)ccc2ccccc12,0,-,16.4µM,-,-,16.4µM
O=C([C@@H]1CC=C[C@@H]2CCN(C3CCCCC3)C(=O)[C@@H]21)N1CCOCC1,-,-,0,-,-,0
CN(C)CCN(Cc1ccccc1)C(c1cc2ccccc2o1)c1nnnn1C(C)(C)C (centres undefined),-54.3,-,16.4µM,-,-,?
COc1ccc(OCCOc2ccc(N(C)S(=O)(=O)c3ccccc3)cc2)cc1,0,0,?,0,0,?
COc1ccc(C2=C(C=C(C#N)C#N)C(c3ccccc3C)c3ccccc3O2)cc1OC (centres undefined),0,0,?,0,?,20.6µM
COc1ccc2nc3sc(C(=O)N4CCN(c5ccc(F)cc5)CC4)cc3cc2c1,-,-,0,-,-,0
COC(=O)[C@H](CC(C)C)NC(=O)CC[C@H]1O[C@@H](n2ccc(=O)[nH]c2=O)[C@H](O)[C@@H]1O,0,-,0,-,-,0
c1ccc(CCCNc2ncnc3nc[nH]c23)cc1,0,?,?,0,0,20.6µM
O=C(COC(=O)c1c[nH]c(=O)[nH]c1=O)Nc1cccc([N+](=O)[O-])c1,0,0,0,0,0,0
CC(C)C[C@H](NC(=O)c1[nH]cnc1C(=O)N[C@H](C)c1ccccc1)C(=O)OCc1ccccc1,0,0,?,?,0,16.4µM
O=C(NC1CC1)C1CCN(S(=O)(=O)c2ccc(Cl)c([N+](=O)[O-])c2)CC1,-97,?,0,?,?,?
